# Assay outcomes (PubChem BioAssay)
# F508del corr: CFTR F508del correction in bronchial cells | CFBE cells, YFP halide quenching; stimulated with forskolin plus potentiator P3; % fluorescence drop versus neutral controls | activity (quench increase), % at 7.58 µM | actives 0.36% (n = 350,000) | AID 720511;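 active = mean added fluorescence quench of at least 8% versus neutral control, with both replicates also reaching 8%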;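 note: cells transiently co-express mutant CFTR-F508del with the halide-sensitive YFP; corrector assay measuring rescue of mutant channel to the surface after 24 h compound exposure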
# MITF act: increases MITF-driven TRPM1 promoter luciferase signal | activation, % at 12.5 µM | actives 0.75% (n = 300,000) | SK-MEL-5 TRPM1-promoter luciferase, 24 h; % of positive control, neutral wells = 0;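 active = mean activation of at least 80% with every replicate also reaching 80%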;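 note: 0% = neutral control wells and 100% = parthenolide positive control wells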
# INS-1E GSIS act: GLuc luminescence reporter in INS-1E cells, primary screen for activators of glucose-dependent secretion of insulin | INS-1E GLuc reporter insulin secretion, 2-3 h | activation, % at 16.6 µM | actives 0.61% (n = 370,000) | AID 743287;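 active = lowest replicate activation of at least 40%, so every replicate reaches that level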;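 note: 0% = median of neutral control wells and 100% = median of IBMX positive control wells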
# HIV Env fusion: inhibitors of HIV Env-mediated cell fusion; HeLa-JRFL Env/CEM21 cell fusion, luciferase; inhibition, % at 12.3 µM; actives 1.1% (n = 360,000); AID 651610;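 active = mean replicate inhibition score of at least 50 and every replicate individually at or above 50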;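 note: 0% = plate neutral controls and 100% = maraviroc near 300 nM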
# Wnt act: Wnt/beta-catenin pathway activation. actives 1.2% (n = 300,000). Wnt/beta-catenin reporter cell assay, activator, plate reader. activation, % at 9.35 µM; in the data active = activation above about 30%, passing the limit was not always enough;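 note: 0% = neutral control wells and 100% = positive control wells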
# * marks the source's active call; other numbers are inactive results; i = inactive; u = inconclusive; x = no result given; ! = repeats disagree; [ ] = remark or other dose. Sampled rows, rich in hits. Any-hit rate of the full collection: about 2.7%.
SMILES,F508del corr,MITF act,INS-1E GSIS act,HIV Env fusion,Wnt act
Cc1cc(C)c(-c2csc(NC(=O)C3=COCCO3)n2)cc1C,3.8,71.3,-15.6,-24.9,16.9
C/C(=N/OC(=O)CC(C)C)c1cc(-c2ccc(Cl)cc2)no1,-1.4,86.3*,7.0,-35.6,6.7
Cc1noc(C)c1S(=O)(=O)Nc1ccc2c(c1)CC(=O)N([C@@H](C)CO)C[C@H](C)[C@H](CN(C)S(=O)(=O)c1ccc(F)cc1)O2,-1.8,x,-5.4,-25.5[16.7 µM],x
CCN(C(C)=O)c1cnc(C=NNC(N)=S)c2ccccc12,2.8,-46.5,11.6,9.2,-3.2
Cc1c(C(=O)N2c3ccccc3CC2C)oc2ccccc12 (stereo unspecified),1.2,57.3,x,-195.2,50.9*
O=C(C[C@@H]1CC[C@@H]2[C@H](COC[C@H](O)CN2Cc2ccccc2F)O1)N1CCc2ccccc2C1,4.1,x,-17.9,x,x
CCn1cc(S(=O)(=O)CC(=O)Nc2ccc3c(c2)OCO3)c2ccccc21,-1.8,x,-4.8,9.7,34.8*
CCOc1ccc(N=C(C)C2=C(O)c3ccccc3C2=O)cc1,1.4,x,x,-148.6,38.9*
CN(C)CCCNC(=O)C[C@H]1CC[C@@H]2[C@H](COc3ccc(NC(=O)C4CCC4)cc3C(=O)N2C)O1,2.7,x,5.2,x,x
COc1ccc(S(=O)(=O)Nc2ccc3c(c2)OC[C@H](C)NC[C@@H](C)[C@@H](OC)CN(C)C3=O)cc1,-0.6,x,5.8,-14.7[16.7 µM],x
O=C(COc1ccc(C(=O)c2ccccc2)cc1)NC1CCCCC1,x,10.2,-2.0,18.6,-3.2
Cc1cc(NC(=O)c2cc3cccc([N+](=O)[O-])c3[nH]2)ccc1F,0.6,53.3,x,-122.2,41.0*
COC(=O)c1ccc(-c2ccc(F)cc2)nc1C,x,105.4*,1.1,x,28.0
Cc1ccc(C(=O)OC(C)C(=O)NC2CCCCC2C)s1 (stereo unspecified),-0.9,-5.1,-5.2,x,-2.3
O=C(N/N=C/c1ccccc1Cl)c1cccc(F)c1,x,u,-6.9,-84.5,39.9*
COc1ccc(CNC(=O)N(C)C[C@@H]2OCc3ccccc3-c3c(n(C)c4ccccc34)C(=O)N([C@H](C)CO)C[C@@H]2C)cc1,1.1,x,12.4,85.1*[16.7 µM],x
CCC(NC(=O)c1cncc(Br)c1)c1ccccc1 (stereo unspecified),-2.3,-3.4,1.4,8.6,30.8*
NNC(=O)c1cc(-c2cccs2)nc2ccccc12,-2.7,-1.2,6.3,0.9,-1.8
COC(=O)C[C@@H]1CC[C@@H]2[C@H](COc3ccc(NC(=O)c4ccc(C(F)(F)F)cc4)cc3C(=O)N2C)O1,11.3*,x,0.7,x,x
COc1ccc(CCNC(=O)N2c3ccccc3Sc3ccccc32)cc1,x,-14.3,x,74.6*,3.7
COc1cccc(NC(=O)C[C@H]2CC[C@H]3[C@@H](COc4ccc(NC(=O)C5CCC5)cc4C(=O)N3C)O2)c1,x,x,0.0,x,x
CCNC(=O)C[C@@H]1CC[C@H]2[C@H](COc3ccc(NC(=O)Nc4ccc(F)cc4)cc3C(=O)N2C)O1,1.4,x,-9.3,-5.0[16.7 µM],x
Cc1sc(=NC(=O)c2ccco2)n(C)c1-c1ccccc1,x,59.5,x,-255.8,21.9
O=C(Nc1ccncc1)c1cccc2ccccc12,-0.9,4.0,-2.4,5.9,4.7
CC(C(=O)Nc1ccc2[nH]c(=O)[nH]c2c1)N1CCN(Cc2ccc3c(c2)OCO3)CC1 (stereo unspecified),-1.0,12.4,60.4*,-7.5,1.8
SMILES,F508del corr,MITF act,INS-1E GSIS act,HIV Env fusion,Wnt act
NC(=O)C1CC(=O)N(c2ccc(OCC(=O)Nc3ccc(F)cc3)cc2)C1 (stereo unspecified),0.7,8.3,8.9,x,3.1
C=CCOC(=O)C1=C(C)NC(SCC(=O)Nc2nccs2)=C(C#N)C1c1cccs1 (stereo unspecified),x,-6.8,-24.5,x,x
Cc1ccc(-c2ccc3c(c2)O[C@H](CN(C)C(=O)Nc2ccc(C(F)(F)F)cc2)[C@@H](C)CN([C@@H](C)CO)S3(=O)=O)cc1,8.7*,x,-1.6,28.0[16.7 µM],x
Cc1cccc(NC(=O)COc2ccc3c(c2)CCC3)n1,3.7,101.4*,-7.6,-18.6,1.7
Cc1sc(=NC(=O)c2ccco2)n(C)c1-c1ccc(F)cc1,x,100.6*,x,x,x
O=C(C1CCCC1)N1C[C@H]2[C@@H](c3ccccc31)[C@H](CO)N2C(=O)c1cccnc1,5.5,x,-0.2,x,x
Cc1cccc(-c2cc3nc(C)cc(NCCCn4ccnc4)n3n2)c1,x,38.9,x,-18.0,-0.1
CNC(=O)C1CC(=O)N(c2ccc(OCC(=O)Nc3ccccc3)cc2)C1 (stereo unspecified),10.2*,-3.2,55.0*,x,1.9
CCCNC(=O)N(C)C[C@@H]1Oc2cc(-c3ccc(C)cc3)ccc2S(=O)(=O)N([C@H](C)CO)C[C@H]1C,0.5,x,-3.9,-1.2[16.7 µM],x
CCCCCCC(=O)N(O)C1CC(=O)N(c2ccc(C)cc2)C1=O (stereo unspecified),x,-13.0,x,u,7.2
Cc1noc(C)c1NC(=O)N(C)C[C@@H]1OCCCC[C@H](C)Oc2ccc(N(C)C)cc2C(=O)N([C@@H](C)CO)C[C@@H]1C,-2.5,x,-4.4,-9.0[16.7 µM],x
CCc1sc(C(=O)Nc2ccc(N3CCOCC3)cc2)cc1C,2.0,53.4,4.6,-4.7,-2.4
C#CCn1c(S(=O)(=O)Cc2ccccc2Cl)nc(-c2ccccc2)c1-c1ccccc1,x,-15.0,-20.2,79.1*,x
CCCCCCC(=O)N(O)C1CC(=O)N(c2ccc(Cl)cc2)C1=O (stereo unspecified),u,x,-23.2,7.1,51.8*
O=C(C(=O)N(C1CCCCC1)C1CCCCC1)c1ccccc1,-0.3,x,72.8*,0.6,12.1
COc1cc2c(cc1OC)C(Cc1ccc(O)cc1)N(C)CC2 (stereo unspecified),-1.2,3.4,40.4*,x,-1.8
C[C@H]1CN([C@@H](C)CO)C(=O)Cc2cc(NS(=O)(=O)c3ccc(Cl)cc3)ccc2O[C@@H]1CN(C)S(=O)(=O)c1ccc(F)cc1,0.4,x,-3.5,12.8[16.7 µM],x
Cc1noc(C)c1COc1ccc(C(=O)NNC(=O)c2ccccc2)cc1,9.6*,-22.0,9.9,-12.9,-8.7
FC(F)(F)c1cccc(NC(=S)NCc2ccc(Cl)cc2)c1,x,0.1,-29.7,63.9*,-12.5
C/C(=N\Nc1cccc2cccnc12)c1ccc[nH]1,-3.4,47.5,7.8,-157.2,41.8*
CCc1ccc(NC(=O)c2cc(-c3cccs3)on2)cc1,-1.5,93.8*,x,3.6,-1.9
C=CCn1c(SCC(=O)NCCC2=CCCCC2)nc2ccc(Cl)cc2c1=O,x,x,x,62.5*,-1.4
O=[N+]([O-])c1ccc(N2CCOCC2)cc1N1CCCCC1,-0.7,-0.2,42.9,-11.6,-0.7
COc1cc(C#CC#CCN2CCCCC2)ccc1O,x,13.2,44.5*,-42.4,2.3
CS(=O)(=O)c1ncc(Cl)c(C(=O)Nc2ccc(N3CCOCC3)cc2)n1,x,-90.1,x,x,x
O=C(CCOc1ccccc1)N1CCN(c2ccc(O)cc2)CC1,2.2,10.1,-35.3,37.9,49.6*
